{"source": "PubChem BioAssay (EPA / NIEHS)", "note": "Results filed as inconclusive are left out. The source made the active and inactive calls. The calls were made as follows, unless noted: active = hit-call score of the fitted dose curve at least 0.9, where 1 is the maximum; inconclusive = response in the unintended direction; inactive = score below 0.9.", "data": [{"assay": "Tanguay_ZF_120hpf_TR_legacy: (Legacy) Oregon State University Tanguay Lab 120 Hour Post-fertilization zebrafish Assay for Touch Response (AID 2283667)", "outline": "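Tropical 5D wild-type zebrafish embryos statically exposed to 120 hpf at 28°C, sealed and dark-covered, 0.64% DMSO final; touch response scored as present/absent by brightfield microscopy at 120 hpf. Trimethyltin chloride 5 uM positive control; dead embryos not scored.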", "values": [{"compound": "CC(O)CCO", "note": "(stereo not drawn)", "outcome": "inactive"}, {"compound": "O=C1CCCO1", "outcome": "inactive"}, {"compound": "N#CC(Br)Br", "outcome": "inactive"}, {"compound": "O=C(N[C@H](c1ccccc1)[C@@H]1CN2CCC1CC2)c1c(Cl)ccc(C(F)(F)F)c1Cl", "AC50": "0.968 µM (active)"}, {"compound": "Cc1cc(N=Nc2ccccc2C)ccc1N", "AC50": "29.8 µM (active)"}, {"compound": "Clc1ccc(Cl)c(Cl)c1", "outcome": "inactive"}, {"compound": "CC(C)(OOC(C)(C)c1ccccc1)c1ccccc1", "outcome": "inactive"}, {"compound": "CCN(CC)N=O", "outcome": "inactive"}, {"compound": "CCC12COCN1COC2", "outcome": "inactive"}, {"compound": "Nc1ccc(Oc2ccc(N)cc2)cc1", "outcome": "inactive"}, {"compound": "OCCOCCO", "outcome": "inactive"}, {"compound": "CCNS(=O)(=O)C(F)(F)C(F)(F)C(F)(F)C(F)(F)C(F)(F)C(F)(F)C(F)(F)C(F)(F)F", "AC50": "17 µM (active)"}, {"compound": "O=Cc1ccco1", "outcome": "inactive"}, {"compound": "COP(=S)(OC)SCN1C(=O)c2ccccc2C1=O", "outcome": "inactive"}, {"compound": "CNC(=O)Oc1cccc2c1OC(C)(C)C2", "outcome": "inactive"}, {"compound": "CS(=O)(=O)NC(=O)c1cc(Oc2ccc(C(F)(F)F)cc2Cl)ccc1[N+](=O)[O-]", "outcome": "inactive"}, {"compound": "[O-][Cl+]O", "outcome": "inactive"}, {"compound": "CCC(C)c1ccc(O)cc1", "note": "(stereo not drawn)", "outcome": "inactive"}, {"compound": "COC(=O)c1ccccc1N", "outcome": "inactive"}, {"compound": "Cc1ccc(N)cc1", "outcome": "inactive"}, {"compound": "C=CCc1ccc2c(c1)OCO2", "outcome": "inactive"}, {"compound": "Nc1cc(Cl)cc(C(=O)O)c1Cl", "outcome": "inactive"}, {"compound": "CCOC(=O)[C@]1(c2ccccc2)Oc2ccccc2[C@@H]1N", "outcome": "inactive"}, {"compound": "Nc1ccc(N=Nc2ccccc2)cc1", "outcome": "inactive"}, {"compound": "CN(C)c1ccc(C(=O)c2ccc(N(C)C)cc2)cc1", "AC50": "43.3 µM (active)"}, {"compound": "CCOc1cccc(C2(N3CCN(c4ccccc4)CC3)CCC(C)CC2)c1", "note": "(stereo not drawn)", "outcome": "inactive"}, {"compound": "C[N+](C)(C)CC1CO1", "note": "(stereo not drawn)", "outcome": "inactive"}, {"compound": "O=C(Nc1ccccc1)c1ccccc1I", "outcome": "inactive"}]}, {"assay": "CCTE_Padilla_ZF_144hpf_TERATOSCORE: (Legacy) CCTE's 144 Hour Post-fertilization zebrafish Assay Teratoscore, Padilla Lab (AID 2283679; active = hit-call score of the fitted dose curve at least 0.9, where 1 is the maximum; inactive = score below 0.9;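 as to AC50: zebrafish embryos with chorions exposed by immersion from 6-8 hpf to 5 dpf with daily renewal; teratogenicity score from eye scoring of death hatching and malformations at 144 hpf; higher score means more developmental defects relative to DMSO baseline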)", "outline": "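Larvae scored by eye at 144 hpf for death, hatching and malformations after a day in clean Hanks'. Before that, daily-renewed exposure at 80 uM (0.4% DMSO, 26C) from roughly 6-8 hpf through 5 dpf, 4 embryos per chemical.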", "values": [{"compound": "CC(O)CCO", "note": "(stereo not drawn)", "outcome": "inactive"}, {"compound": "N#CC(Br)Br", "outcome": "inactive"}, {"compound": "O=C(N[C@H](c1ccccc1)[C@@H]1CN2CCC1CC2)c1c(Cl)ccc(C(F)(F)F)c1Cl", "AC50": "50.8 µM (active)"}, {"compound": "Cc1cc(N=Nc2ccccc2C)ccc1N", "AC50": "7.92 µM (active)"}, {"compound": "Clc1ccc(Cl)c(Cl)c1", "outcome": "inactive"}, {"compound": "CC(C)(OOC(C)(C)c1ccccc1)c1ccccc1", "AC50": "15.4 µM (active)"}, {"compound": "CCC12COCN1COC2", "outcome": "inactive"}, {"compound": "OCCOCCO", "outcome": "inactive"}, {"compound": "CCNS(=O)(=O)C(F)(F)C(F)(F)C(F)(F)C(F)(F)C(F)(F)C(F)(F)C(F)(F)C(F)(F)F", "AC50": "43.5 µM (active)"}, {"compound": "O=Cc1ccco1", "outcome": "inactive"}, {"compound": "COP(=S)(OC)SCN1C(=O)c2ccccc2C1=O", "AC50": "52.6 µM (active)"}, {"compound": "CS(=O)(=O)NC(=O)c1cc(Oc2ccc(C(F)(F)F)cc2Cl)ccc1[N+](=O)[O-]", "AC50": "0.128 µM (active)"}, {"compound": "[O-][Cl+]O", "outcome": "inactive"}, {"compound": "CCC(C)c1ccc(O)cc1", "note": "(stereo not drawn)", "AC50": "60.3 µM (active)"}, {"compound": "COC(=O)c1ccccc1N", "outcome": "inactive"}, {"compound": "Nc1cc(Cl)cc(C(=O)O)c1Cl", "outcome": "inactive"}, {"compound": "CCOC(=O)[C@]1(c2ccccc2)Oc2ccccc2[C@@H]1N", "AC50": "4.92 µM (active)"}, {"compound": "Nc1ccc(N=Nc2ccccc2)cc1", "AC50": "33.9 µM (active)"}, {"compound": "CN(C)c1ccc(C(=O)c2ccc(N(C)C)cc2)cc1", "AC50": "0.544 µM (active)"}, {"compound": "O=C(Nc1ccccc1)c1ccccc1I", "AC50": "5.47 µM (active)"}]}]}
